This is one part of a sample in which hits are shown more often than they occur.
TbREL1 inh: TbREL1 RNA ligase inhibitors, primary screen, biochemical, FRET fluorescence | RNA-editing ligase 1, mitochondrial (Trypanosoma brucei brucei), P86926 | TbREL1 RNA ligation | inhibition, % at 9.66 µM | 0.49% of 89,000 active;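 active = inhibition above the mean inhibition across all screened compounds plus 3 SD, cut at about 11% in these data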;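 note: 0% = plate median of test wells and 100% = NSC42067 control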
Target sequence (P86926 whole entry, looked up): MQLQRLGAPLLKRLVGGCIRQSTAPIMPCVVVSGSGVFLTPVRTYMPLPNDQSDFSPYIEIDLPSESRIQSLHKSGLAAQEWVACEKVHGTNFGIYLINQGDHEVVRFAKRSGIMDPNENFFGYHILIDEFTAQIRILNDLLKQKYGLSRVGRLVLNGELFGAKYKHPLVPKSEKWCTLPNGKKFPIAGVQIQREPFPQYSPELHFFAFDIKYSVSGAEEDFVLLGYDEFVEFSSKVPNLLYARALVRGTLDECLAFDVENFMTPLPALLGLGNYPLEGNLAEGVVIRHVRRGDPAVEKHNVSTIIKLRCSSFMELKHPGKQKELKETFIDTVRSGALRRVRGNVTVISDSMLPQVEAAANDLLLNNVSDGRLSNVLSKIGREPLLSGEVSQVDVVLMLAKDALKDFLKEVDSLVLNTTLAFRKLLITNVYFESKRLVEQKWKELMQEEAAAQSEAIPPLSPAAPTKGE
TbREL1 confirm: TbREL1 RNA ligase inhibitors, confirmation, biochemical, FRET fluorescence, triplicate | shares compounds with TbREL1 inh | TbREL1 RNA ligation | inhibition, % at 9.66 µM | 37% of 390 active | AID 1117282, 2014;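 active = mean inhibition across replicates above a set limit taken from the earlier primary screen, cut at about 11% in these data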;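 note: 0% = REL1 with substrate and DMSO and 100% = REL1 plus control inhibitor NSC42067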
Numbers without * were called inactive.

SMILES	TbREL1 inh	others
CN1CC(O)([C@H](Cc2ccccc2)NC(=O)OC(C)(C)C)OCC1C(=O)NCc1cccc2ccccc12 (some centres undefined)	11*	TbREL1 confirm=-3
CC(NC(=O)Cc1ccc(NS(=O)(=O)c2cccc(C(F)(F)F)c2)cc1)c1ccccn1 (centres undefined)	0
O=C(Cc1ccccc1)NCC(=O)Nc1cccc(Br)c1	0
Cc1ccc(S(=O)(=O)NCC2Cc3ccccc3N2S(=O)(=O)c2ccc(C)cc2)cc1 (centres undefined)	-3
CCOC(=O)[C@]12CCCC=C1N(CCCOC)C(=O)[C@@H]2CC(=O)N1CCCCC1	1
COc1ccc2c(c1)CCCN2C(=O)C1CCCN(S(=O)(=O)c2cc(OC)ccc2OC)C1 (centres undefined)	0
Cc1cc(C)c[n+](CC(=O)c2ccccc2)c1	1
O=C(N1CCC(n2nc(-c3ccccc3)oc2=O)CC1)C1(c2ccccc2)CCCC1	2
Nn1c(SCC(=O)Nc2ccc(OCc3ccccc3)cc2)nnc1-c1cc(-c2ccccc2)n[nH]1	0
CSc1nc(-c2ccccc2)nn1S(=O)(=O)c1ccc(Cl)cc1	11*	TbREL1 confirm=3
Cc1ccc(C(=O)C2CCN(CC(=O)NCc3cccs3)CC2)cc1	-5
CN(C)CCCN(C(=O)CCS(=O)(=O)c1ccccc1)c1nc2cc3c(cc2s1)OCO3	10
Cc1nn(C)cc1NC(=O)C[C@H]1CC[C@H]2[C@@H](COc3ccc(NC(=O)Nc4ccccc4)cc3C(=O)N2C)O1	6
Oc1ccc2ccccc2c1C=Nn1c(-c2n[nH]c3c2CCC3)n[nH]c1=S	-2
C#CCOCCOCCOCCNc1nc(N2CCN(C(=O)[C@H]([C@@H](C)CC)n3cc(CCCCN)nn3)CC2)nc(N2CCN(C(=O)[C@H]([C@@H](C)CC)n3cc(CCCN=C(N)N)nn3)CC2)n1	11
CS(=O)(=O)c1ccc(C(=O)OCC#CCSc2nnc(-c3cccc4ccccc34)o2)cc1	2
O=C(NC(C(=O)O)c1ccccc1)c1ccccc1 (centres undefined)	1
O=C(/C=C\c1ccccc1[N+](=O)[O-])Nc1ccccc1	12*	TbREL1 confirm=7
Brc1ccc(-c2csc(N3CCNCC3)n2)cc1	-2
COc1ccc(Cl)cc1S(=O)(=O)N1CCCC(C(=O)NCc2ccccn2)C1 (centres undefined)	-2
Cc1ccc2nc(-c3ccc(NC(=O)CSc4nnc(Cc5cccs5)n4C)cc3)sc2c1	-2
O=C(N[C@H]1c2ccccc2C[C@H]1O)[C@H]1O[C@@H](n2ccc(=O)[nH]c2=O)[C@H](O)[C@@H]1O	-2
Oc1ccc(-c2ccccc2F)c2cccnc12	-4
O=C(NCc1ccc(C(=O)NCC2CCCO2)cc1)c1cccc(Br)c1 (centres undefined)	-2
O=C(Nc1ccc(Cl)cc1)C(Cl)C(=O)c1ccccc1 (centres undefined)	12*	TbREL1 confirm=8
SMILES	TbREL1 inh	others
CCOC(=O)N1CCN(C(=O)C[C@H]2C[C@@]3(C(=O)OC)C(=C[C@H](C(C)C)O[C@@H]3C3CC3)N(Cc3cccc4ccccc34)C2=O)CC1	3
CC(=O)C(C(C)=O)C1(O)C(=O)c2ccccc2C1=O	7
c1cc(-c2cn(C[C@H]3CC[C@@H]([C@@H]4CC[C@H](Cn5cc(-c6ccsc6)nn5)O4)O3)nn2)cs1	0
COC(=O)[C@]12C[C@H](CC(=O)N3CCN(C(=O)C4CC4)CC3)C(=O)N(CCC3=CCCCC3)C1=C[C@H](C1CCCC1)O[C@@H]2C	-2
Nc1nnc(SCCN2C(=O)c3ccccc3C2=O)s1	11*	TbREL1 confirm=3
O=C(NCc1ccco1)C1CCCN(S(=O)(=O)c2ccc(F)cc2)C1 (centres undefined)	2
CC1CN(Cc2cc(=O)n3ccsc3n2)CC(C)O1 (centres undefined)	1
O=C(c1ccccc1)c1c[nH]cc1-c1ccccc1	-1
CCN(C(=O)COC(=O)c1cc([N+](=O)[O-])ccc1N1CCCCC1)C1CCS(=O)(=O)C1 (centres undefined)	11*	TbREL1 confirm=2
CCOc1ccc2nc(NC(=O)c3cnccn3)sc2c1	2
COc1ccc(NC(=O)C(CCCCNC(=O)OC(C)(C)C)NC2(C(=O)NCCc3c[nH]c4ccccc34)CCCCC2)cc1 (centres undefined)	-7
O=C(CSc1nnc(-c2ccccn2)n1Cc1ccco1)Nc1ccc(Oc2ccccc2)cc1	-1
CCCCCC[N+](C)(C)CC/C=C1/c2ccccc2Sc2ccc(Cl)cc21	14*	TbREL1 confirm=14*
O=C(OCc1cn(Cc2ccccc2C(F)(F)F)nn1)N1CCOCC1	5
OC(CNC1Cc2ccccc2C1)COc1ccc(F)cc1 (centres undefined)	4
CC1=NN(c2ccccc2)C(=O)/C1=C/N(C)C	12*	TbREL1 confirm=6
COC(=O)C1=C(C)N(Cc2ccccc2)C(=NCc2ccc(OC)cc2)N[C@H]1c1ccccc1	10
Cc1ccc(-c2nnc(NC(=O)COc3ccc(F)cc3Cl)o2)cc1C	1
CC(=O)c1cc(-c2cccc(CO)c2)c(=O)n2c1CCC2	11*	TbREL1 confirm=0
CC(C)c1ccc(NC(=O)CSc2nnc(-c3ccco3)n2C)cc1	3
Cc1ccc(CNc2cnccn2)cc1	0
O=C(NCCc1nnc2ccc(NCc3ccc(Cl)cc3)nn12)c1ccccc1	0
Cc1ccc(S(=O)(=O)c2cc(Nc3ccccc3)ccc2O)cc1	3
CCN=C1NC(c2ccccc2C(F)(F)F)C(C(=O)OC)=C(C)N1C (centres undefined)	-3
Nn1c(SCC(=O)NC2CCCCC2)nnc1-c1cc(-c2ccccc2)n[nH]1	-2
SMILES	TbREL1 inh	others
CCCCCCCC(=O)N[C@H]1CC[C@@]23CCCN2C(=O)CCC[C@H]3[C@H]1CCC	1
O=C(N1CCCC1)n1ncc(-c2ccc(-c3ccccc3)cc2)n1	0
CCN(CC)C(=O)O[C@H]1CC[C@@]23CCCN2C(=O)CCC[C@H]3C1	7
Cc1ccc(-n2c(SCC(=O)N/N=C/C=C\c3ccco3)nnc2-c2ccccc2)cc1	-6
O=C1C(=O)N(Cc2ccc(-c3ccc(F)nc3)cc2)c2ccc(OC(F)(F)F)cc21	-1
Oc1cc2c(cc1O)[C@H]1c3ccc(O)c(O)c3OC[C@@]1(O)C2	21*	TbREL1 confirm=62*
CC(C)N(C(=O)CSc1ncnc2sc(-c3ccccc3)cc12)C(C)C	-3
Cc1ccc(NC(=S)NNC(=O)CSc2nnc(SCc3cccc4ccccc34)s2)cc1	-9
COC(=O)C1=C(C)N(Cc2ccccc2)C(=NCc2cccc(C(F)(F)F)c2)N[C@H]1c1cccc(F)c1	9
O=C(N/C(=N\O)c1ccccc1)Nc1ccc(Cl)cc1	1
CCC1CCCCN1CCCNC(=O)c1ccc2c(=O)n(CCOC)c(=O)[nH]c2c1 (centres undefined)	-1
Cc1ccc(-n2c3c(c(O)c(-c4ccccc4)c2=O)C(=O)CC(C)(C)C3)cc1	-1
CCN(C(=O)COC(=O)CCc1ccccc1)c1ccccc1	3
Cc1ccc(C[n+]2cc(-c3ccc(Cl)cc3)n3c2CCC3)cc1	8
CCC(=O)NC(c1cccs1)c1ccc2cccnc2c1O (centres undefined)	0
Cc1cc(C)cc(NC(=O)CSc2nc3[nH]c(=O)cc(O)c3s2)c1	-5
O=S(=O)(c1cc(Cl)cc(Cl)c1)N1CCN(c2nc(-c3cccs3)nc3ccccc23)CC1	12*	TbREL1 confirm=6
Cc1ccc2nsnc2c1NC(=O)CCl	11*	TbREL1 confirm=4
O=C(COc1ccccc1)Nc1c(Cl)ccc2nsnc12	-2
O=C(NC1CCCCC1)c1ccc([N+](=O)[O-])cc1	1
